This note sets out measurements from PubChem BioAssay (NCI).

This is part of a sample that, as a whole, favours compounds with a hit. Of some 83,000 tested, about 20% had one in any assay.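 Note: values are percent growth. 100 is the growth of untreated cells, values between 100 and 0 indicate rising inhibition; between -100 and 0 indicates cell death.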 Values without a mark were called inactive. Calls of active or inactive are those of the source. The calls were made as follows: active = growth percent below 10; inactive = the rest.

Assay in all cases: NCI-60 one-dose screen, 48 h (100 = growth as untreated, 0 = no growth, -100 = all killed)
What all share (conditions): 10 µM unless noted

The subject of assay [1] is RPMI-8226 leukemia.
Assay [2] relates to OVCAR-8 ovarian.
The test system of assay [3] is OVCAR-5 ovarian.
The subject of assay [4] is OVCAR-4 ovarian.
The subject of assay [5] is SK-OV-3 ovarian.
Assay [6] has as its system IGROV1 ovarian.
Assay [7] has as its system OVCAR-3 ovarian.
Assay [8] relates to HS 578T breast.
In assay [9] the test system is NCI/ADR-RES ovarian.
For assay [10], the system named is T-47D breast.

Consider `COc1cc(-c2c3c(cn2S(=O)(=O)c2ccccc2)-c2nc(N)sc2CC3)cc(OC)c1OC`, for which the growth in [1] is 25.3%; in assay [2], 32.7%; in assay [3], 43.4%; in assay [4], 56%; in assay [5], 12.6%; in assay [6] it was 31.6%. Besides, the growth in [7] is -43.5% (active); in assay [8], 23%; in assay [9], 14.9%; in [10], 44%.
As for `CCOC(=O)c1cc2c(n1Cc1cccc(OC)c1)-c1oncc1CCC2`, the growth in assay [1] was 19.1%; in assay [2], 33.4%; in assay [3], 72.8%; in assay [4], 54.3%; in assay [5], 20.7%; in assay [6], 7.29% (active). In addition, the growth in assay [7] was -8.41% (active); in assay [8], 6.59% (active); in assay [9] it was 12.2%; in [10] it was 33.1%.
As to `Cc1ccc2[nH]c(=O)cc(-n3nncc3Cn3c4ccccc4c4ccccc43)c2c1`, the growth is 109% in [1]; 94.9% in assay [2]; 104% in assay [3]; 98.7% in assay [4]; 91.4% in assay [5]; 103% in assay [6]. For the same compound, the growth in assay [7] is 101%; in assay [8] it was 88.4%; in [9], 99.5%; in assay [10], 106%.
As to `COc1cc(C2C3=C(COC3=O)N(CCO)c3cc4c(cc32)OCCO4)cc(OC)c1O` (stereo not given), the growth in assay [1] was 32.4%; in assay [2], 27.4%; in [3], 87.4%; in assay [4], 40.3%; in [5], 24.5%; in assay [6], 27.1%. Moreover, the growth is -31% (active) in assay [7], 21.9% in assay [8], 82.9% in assay [9] and 33.4% in assay [10].
As to `O=c1[nH]nnc2c1ncn2C1OC(CO)C(O)C1O` (stereo not given), the growth in assay [1] is 37.6%; in [2], 95.9%; in assay [3] it was 87.4%; in [4] it was 35.9%; in assay [5], 14.5%; in [6] it was 32.7%. Further, the growth is 41.7% in assay [7], 103% in assay [8], 39.5% in [9] and 77.1% in assay [10].
Consider `COc1cc(CNC(=O)c2ccsc2Nc2ccnc(C(F)(F)F)c2)ccc1O`, for which the growth in [1] is 91%; in assay [2] it was 102%; in assay [3], 107%; in assay [4], 105%; in [5] it was 97.3%; in assay [6], 105%. In addition, the growth in [7] is 105%; in assay [8], 104%; in assay [9], 95.4%; in assay [10], 98.7%.
As to `COc1ccc(Cn2cc(Cn3cc(C=C4C(=O)NC(=O)NC4=O)c4ccccc43)nn2)cc1`, the growth in assay [1] is 83.8%; in [2] it was 87.6%; in assay [3] it was 71.7%; in assay [4], 82.4%; in [5], 75.3%; in assay [6], 94.3%. Besides, the growth was 88.9% in assay [7], 82.6% in assay [8], 84.1% in assay [9] and 64.3% in assay [10].
`O=c1oc2ccc(I)cc2c(=O)n1-c1ccc(F)cc1F`: the growth in [1] is 1.49% (active); in [2], 12.5%; in [3] it was 40%; in assay [4], 12.7%; in [5], -19.4% (active); in assay [6], 20.2%. Moreover, the growth in assay [7] is 2.05% (active); in [8], 19.8%; in assay [9] it was 5.71% (active); in assay [10] it was -13.5% (active).
Turning to `O=c1oc2ccc(F)cc2c(=O)n1-c1ccc(Br)cc1F`, the growth in assay [1] is -22.3% (active); in assay [2], 8.64% (active); in [3], 21.8%; in assay [4], 11.9%; in assay [5] it was -3.03% (active); in assay [6], 17%. Besides, the growth in assay [7] was 5.94% (active); in assay [8], -3.75% (active); in assay [9], 6.34% (active); in [10], -12.3% (active).
As to `CCOC(=O)C1=CN(C)C=C(C(=O)OCC)C1c1cc(Br)c(OCC)c(OC)c1`, the growth in assay [1] was 8.87% (active); in assay [2], 56.8%; in assay [3] it was 63.5%; in [4], 54.9%; in assay [5], 86.4%; in assay [6] it was 35.6%. In addition, the growth in assay [7] was 64.9%; in assay [8], 62.9%; in assay [9] it was 73%; in assay [10], 74.9%.
For the compound `Nc1nc(N)c2c(n1)NC1(C=C(O)c3ccccc31)C1=C(N2)c2ccccc2C1=O` (stereo not given), the growth in [1] is 107%; in assay [2], 103%; in assay [3] it was 116%; in [4], 98.1%; in [5], 121%; in assay [6], 92.3%. Also, the growth is 113% in assay [7], 111% in [8], 107% in assay [9] and 112% in assay [10].
As to `Cn1c2c(c(=O)[nH]c1=O)NC1=C(C(=O)c3ccccc31)C1(C=C(O)c3ccccc31)N2` (stereo not given), the growth in assay [1] is 105%; in assay [2] it was 107%; in assay [3], 111%; in [4], 71.3%; in assay [5] it was 111%; in assay [6] it was 95.5%. Also, the growth in [7] is 95.4%; in [8] it was 110%; in assay [9], 117%; in assay [10], 108%.
As for `COc1ccc(CN2CCCC(C(=O)c3ccc(C(F)(F)F)cc3)C2)c(O)c1` (stereo not given), the growth in assay [1] was 11.8%; in assay [2], 17%; in assay [3], 55%; in assay [4] it was 45.4%; in assay [5] it was 26.1%; in assay [6], 47.5%. For the same compound, the growth was 7.49% (active) in assay [7], 25.8% in assay [8], 9.17% (active) in assay [9] and 26.1% in [10].
With `CC(=Nc1ccccc1)C1=C(O)C(Cc2ccc(F)cc2)NC1=O` (stereo not given), the growth in assay [1] is 5.55% (active); in assay [2], 33.3%; in assay [3] it was 44.9%; in [4] it was 45.5%; in assay [5], 11.7%; in [6], 36.7%. In addition, the growth in assay [7] was -36.9% (active); in assay [8] it was 32.1%; in assay [9], 10.6%; in assay [10] it was 27.7%.
